Molecules are shown by their SMILES. The campaign covered roughly 300,000 compounds. About 4,000 (1.3%) were called active. The list comes from a sample in which actives are over-represented; it also holds similar structures and randomly drawn compounds. Unmarked numbers belong to inactive results.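 How the source made its calls: active means mean replicate score, as percent of positive control median, at least 50; inconclusive means mean below 50 but one replicate at or above 50; inactive means mean and every replicate below 50.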

This assay is described as follows: kanamycin survival loss of SKKanGAS strain – BacTiter-Glo luminescence, streptokinase expression inhibitor project, primary screen (AID 1662).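 Further: strain carries kanamycin resistance gene driven by streptokinase promoter and grows in 40 µg/ml kanamycin; loss of luminescence reflects streptokinase promoter inhibition or plain growth inhibition; 0% = median of DMSO wells and 100% = positive control at its reference dose.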 Particulars: S. pyogenes SKKanGAS, kanamycin growth, 6 h, at 7.5 µM, active compounds read high.
Usually inhibition stands for the relative decrease from the control value, in per cent. Take `CC(C)Cn1c(CCC(=O)O)ccc1-c1cccs1`: the inhibition was -8.87%.

As for `O=C(c1ccc(Cl)cc1)c1cnc(Nc2ccccc2)s1`, the inhibition was 3.38%.

In the case of `C=CCn1c(SCC(=O)NCC2CCCO2)nc2sc(C)c(C)c2c1=O` (configuration not stated), the inhibition is -1.04%. The value for `CCOc1ccc(NC(=O)NNC(=O)c2ccc(Cl)cc2Cl)cc1` was -4.81%. The value for `Cc1ccc(/C=C/C(=O)Nc2ccc([N+](=O)[O-])c(NC(=O)/C=C/c3ccc(C)o3)c2)o1` was 6.98%; that for `Cc1ccsc1CNn1cnnc1SCc1ccccc1F` was -0.394%. The figure for `COc1ccc(C(=O)O)cc1S(=O)(=O)NCc1cccnc1` is 0.329%; for `O=c1c2cc(Br)ccc2nc(-c2cccc(Cl)c2)n1O` it is 78.4% (active); for `COc1ccccc1OCc1nc2ccccc2s1` it is 21%. Take `COc1cc(C(=O)NCC(=O)N2CC=C(c3ccccc3)CC2)cc(OC)c1OC`: the inhibition was 9.79%. As to `CCOC(=O)c1cc(-c2ccc(F)cc2)n(CC(=O)NCc2ccccn2)c1C`, the inhibition was -1.39%. Take `O=C(Nc1nnc(-c2ccco2)o1)c1ccc(S(=O)(=O)N2CCOCC2)cc1`: the inhibition is 1.36%. On to `Cc1noc(C)c1C(=O)N(CC(=O)NC1CCCC1)Cc1ccccc1F`, for which the inhibition was 2.6%. Turning to `CC1(c2ccccc2)NC(=O)N(CC(=O)Nc2cc(Cl)ccc2N2CCOCC2)C1=O` (configuration not stated), the inhibition is -3.7%. `O=C(NCCC1CCCCN1S(=O)(=O)c1ccc(Cl)cc1)C(=O)NCc1ccco1` (configuration not stated): the inhibition was -16.2%.

Regarding `O=C(NC(=S)Nc1cccc2c(O)cccc12)c1cccc(Br)c1`, the inhibition was 63.3% (active). The figure for `Clc1nc(NC2CCCC2)nc(N2CCOCC2)n1` is 3.5%; for `CC(C)(C)C(=O)NNC(=O)c1ccc(Oc2cc(Cl)cc(Cl)c2)o1` it is 0.127%; for `COc1ccc(N=Nc2c(-c3ccc(OC)cc3)[nH]oc2=O)cc1` it is 6.47%.

As for `Cn1cccc1C(=O)N1CCc2ccccc2C1`, the inhibition was 10.2%.

On to `COc1cc(C)c(S(=O)(=O)N2CCOCC2)c(C)c1C`, for which the inhibition was 0.811%. As to `CN1CCN(c2ccc(S(=O)(=O)Nc3ccccc3)cc2[N+](=O)[O-])CC1`, the inhibition was -10.6%. Consider `CCO[C@@H]1OC(C(N)=O)=C[C@H](c2ccc(Br)cc2)[C@H]1CCCO`, for which the inhibition was 0.82%. The value for `CCC(=O)N1CCN(c2ccccc2NC(=O)COc2cccc(C)c2C)CC1` was 5.73%; that for `COc1ccc(S(=O)(=O)NCC(=O)NC2CC2)cc1OC` was -2.16%. `Cc1cc(N)n2nc(-c3ccc(C(C)(C)C)cc3)cc2n1`: the inhibition was 38.2%. On to `CCC(CC)c1nnc(NC(=O)C2CCN(C(=O)c3ccco3)CC2)s1`, for which the inhibition was -3.32%.

`Cc1[nH]n(-c2ccccc2)c(=O)c1CCOC(=O)c1ccc(C(F)(F)F)cc1`: the inhibition was 3.86%. The figure for `Clc1ccc(C2=CSC3=Nc4cccc5cccc(c45)N23)cc1` is 58.7% (active); for `O=C(NCC(c1cccs1)N1CCOCC1)c1cc(-c2ccccn2)nc2ccccc12` (configuration not stated) it is -7.21%. The figure for `COc1ccc(-c2cc(-c3ccc(N)cc3)nc(N)c2C#N)cc1OC` is 9.35%; for `O=C(Nc1ccc(C(=O)N2CCCCC2)cc1)c1cccc([N+](=O)[O-])c1` it is 6.65%; for `O=C(O)c1ccccc1NC(=S)NC(NC(=O)c1ccccc1[N+](=O)[O-])C(Cl)(Cl)Cl` (configuration not stated) it is -2.95%. For the compound `CC(C)Cn1c(N)c(C(=O)NCc2cccs2)c2nc3ccccc3nc21`, the inhibition was 88.2% (active). Turning to `CN(c1ccccc1)S(=O)(=O)c1cc(C(=O)Nc2nc3ccccc3[nH]2)ccc1Cl`, the inhibition is 58.3% (active). The value for `CC(=O)Nc1cccc(C(=O)OCC(=O)Nc2nnc(-c3ccccc3)o2)c1` was 13.3%; that for `CCc1nnc(NC(=O)c2sc3nc(C)cc(COC)c3c2N)s1` was 8.09%; that for `Cc1ccc(S(=O)(=O)NCCc2nnc3ccc(SCc4cccnc4)nn23)cc1` was 4.92%. On to `CN1C(=O)C2(OCCCO2)c2cc(Cl)ccc21`, for which the inhibition is -1.28%. Consider `Oc1cccc2ccc(/C=C/c3ccc(Br)s3)nc12`, for which the inhibition is 77.1% (active). The value for `COc1ccc(C(=O)NNC(=S)NC(=O)c2ccccc2)cc1` was 91.7% (active); that for `O=C(Nc1ncc([N+](=O)[O-])s1)C1COc2ccccc2O1` (configuration not stated) was -8.31%; that for `CCOC(=O)c1c(-c2ccccc2)oc2ccc(OCC(N)=O)cc12` was -10.7%.

With `O=C(NC1CC1)c1ccc(-c2ccccc2)cc1`, the inhibition was 1.81%. The figure for `O=C(O)CCC(=O)Nc1ccc(OCC2CCCO2)cc1` (configuration not stated) is 1.88%. The value for `COc1ccccc1OCC(=O)Nc1c2c(nn1-c1ccc(F)cc1)CS(=O)(=O)C2` was 74.3% (active); that for `COCCN(C(=O)COC(=O)Cc1cccc(OC)c1)c1c(N)n(Cc2ccccc2)c(=O)[nH]c1=O` was -1.12%. The value for `COc1ccc(Nc2ncnc3sc(-c4ccccc4)cc23)c(OC)c1` was 17.7%; that for `Cc1ccc(C)c(N2CCN(C(=O)CCCCn3c(=O)[nH]c4ccccc4c3=O)CC2)c1` was 10.5%; that for `COC(=O)N/N=C/c1ccc(-c2ccc(Cl)c(Cl)c2)o1` was -12.4%. Turning to `Cc1ccc(C2CCN(C(=S)Nc3cccc(Cl)c3)C2)cc1` (configuration not stated), the inhibition is 14.8%. The figure for `O=C(Cc1ccc(S(=O)(=O)N2CCOCC2)s1)N1CCN(c2ccc(C(F)(F)F)cc2[N+](=O)[O-])CC1` is 3.49%; for `CC1(C)C2CCC1(CS(=O)(=O)NCCc1c[nH]c3ccccc13)C(=O)C2` (configuration not stated) it is -7.05%; for `Nc1nonc1-n1nnc(C(=O)N/N=C/c2cc(Br)ccc2O)c1CSC1=NCCS1` it is 107% (active). The value for `O=[N+]([O-])c1ccc(N(CCO)Cc2ccccc2)c([N+](=O)[O-])c1` was 4.42%; that for `CCN1CCN(C(=O)N(Cc2ccc(Cl)cc2)S(=O)(=O)c2ccc(C)cc2)CC1` was -0.707%; that for `N/C(=N/O)c1cccn1Cc1ccccc1[N+](=O)[O-]` was 0.341%.

On to `O=C(N/N=C/c1cc(Br)c(O)c([N+](=O)[O-])c1)C(O)(c1ccccc1)c1ccccc1`, for which the inhibition was 4.7%. The value for `Oc1ccc(/C=N/N(Cc2ccccc2)c2ccccc2)cc1` was 77.6% (active); that for `O=S(=O)(Nc1ccc(-c2ccc(N3CCOCC3)nn2)cc1)c1cc(Cl)ccc1Cl` was 18.8%; that for `CCC(=C/c1sc2ccc3ccccc3c2[n+]1C)/C=C1\Sc2ccc3ccccc3c2N1C` was 69.5% (active). On to `OC(CNCC1CCCO1)Cn1c2ccc(Br)cc2c2cc(Br)ccc21` (configuration not stated), for which the inhibition was 52.3% (active). As to `O=[N+]([O-])c1c(NCCO)cc(Sc2nc3ccccc3s2)c2nonc12`, the inhibition is 51.8% (active). The figure for `COCc1c(C(=O)OCc2c(C)noc2C)oc2ccccc12` is 2.6%. Turning to `Oc1ccccc1C1=NN(c2ccccc2)C(c2ccccc2)C1` (configuration not stated), the inhibition is 93.5% (active). The figure for `COCc1cc(=O)n2[nH]c(C)c(-c3ccccc3)c2n1` is -14.5%. The value for `N#Cc1c(-c2ccccc2)nc(SCc2ccc([N+](=O)[O-])cc2)[nH]c1=O` was 15.1%; that for `Oc1c(Cl)cc(Cl)c(Cl)c1Cc1c(O)c(Cl)cc(Cl)c1Cl` was 109% (active); that for `CNC(=O)c1nnn(-c2ccccc2)c1C(=O)NC` was 3%. The value for `Cc1nc(NC(=O)c2cccc(Cl)c2)sc1-c1csc(Nc2cccc(Cl)c2)n1` was 25.6%; that for `O=C(C[n+]1ccccc1)N/N=C/c1ccc(O)cc1` was -9.65%. `CC(=O)NC(=S)NNC(=O)c1ccc(Br)cc1`: the inhibition was 79% (active). The figure for `O=C(CSc1nc(Nc2ccccc2)nc(N2CCOCC2)n1)Nc1cc(Cl)ccc1O` is 78.3% (active); for `CN1CCC(CN)(N2CCN(c3ccccc3)CC2)CC1` it is -3.22%.

On to `CCOC(=O)NNc1cc(C(F)(F)F)ccn1`, for which the inhibition was 0.731%.

Regarding `O=S(=O)(c1cc(Cl)ccc1Cl)N1CCN(Cc2ccco2)CC1`, the inhibition is 2.62%. `CCOc1cc(N2CCOCC2)c(OCC)cc1NC(=O)c1cc(C)nc2ccccc12`: the inhibition is 6.5%. On to `C[C@H](NC(=O)c1nc[nH]c1C(=O)N[C@@H](C)C(=O)OC(C)(C)C)C(=O)OC(C)(C)C`, for which the inhibition is 1.23%. Turning to `CCCCCCCCc1c(O)nc(-n2[nH]c(C)c(CCO)c2=O)[nH]c1=O`, the inhibition is 9.64%.

Turning to `Cc1nc2cc(C(F)(F)F)ccc2n1CCNc1nc(-c2cc(Cl)c(N)c(Cl)c2)cs1`, the inhibition was 34.8%. As to `Cc1ccc(SCc2c(C(=O)N/N=C/c3cccnc3)nnn2-c2nonc2N)cc1`, the inhibition is 3.15%. In the case of `CCCNC(=O)CCn1cc(-c2ccc(OC)cc2)nc1CCN`, the inhibition was -0.358%. Turning to `Cc1ccc(C)c(NC(=S)NNC(=S)Nc2ccc(C(C)C)cc2)c1`, the inhibition is 51.2% (active). `COc1ccc(-n2cc(-c3ccccc3)c3c(=S)nc[nH]c32)cc1`: the inhibition was 54.1% (active). The figure for `Cc1cc(C(=O)CCC(=O)NNC(=O)c2ccccc2O)c(C)s1` is 12.7%; for `N#Cc1ccc(OCc2nnc(-c3ccc([N+](=O)[O-])cc3)o2)cc1` it is 4.26%. The value for `Cc1ccc(CN2CCC(N3CCC(C(=O)NCC4CCCO4)CC3)CC2)o1` (configuration not stated) was 4.3%; that for `COc1cc(C(=O)OC(C)C(=O)NCC2CCCCC2)cc(NC(=O)c2ccco2)c1OC` (configuration not stated) was -4.57%; that for `Cn1sc(NC(=O)c2ccccc2)nc1=O` was 1.73%. The figure for `Cc1nnc(SCC2=C(C(=O)O)N3C(=O)C(NC(=O)Cn4nc(C)c(Cl)c4C)C3SC2)s1` (configuration not stated) is 88.3% (active); for `Oc1ccc(C2Nc3cccc4cccc(c34)N2)cc1` it is 3.2%; for `Clc1c(OCCCn2ccnc2)ccc2ccccc12` it is 5.1%.

Source of the values: PubChem BioAssay AID1662 (Broad Institute, 2009).
